The record followed here is PubChem BioAssay.

A short description of assay [1]: inhibitors of TNFa-induced NFkB p65 translocation, primary screen, imaging, HUVEC, MLSMR starter and 10KST1 sets (AID 438;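 active means inhibition above 20% together with a positive visual image hit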;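 further: compound added about 3h40 before a 20 min TNFalpha stimulation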;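 on inhibition: signal is the nuclear over cytoplasmic p65 intensity ratio per well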). Particulars: HUVEC TNFa-induced p65 nuclear translocation; cell count: measured here: nuclei count (cytotoxicity indicator), at 2.08 µM; inhibition: at 2 µM, stronger effect = higher value, 0% TNFa-plus-vehicle, 100% no-TNFa wells.
Assay [2] can be described thus: inhibitors of mutant huntingtin aggregation, primary screen, imaging, exon1htt(103Q)mCFP cells, high-content imaging (AID 483).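 Further: compound exposure lasted 3 days before fixation.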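 On nuclei count: percent of the per-plate median nuclei count of sample wells.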 Particulars: exon1htt(103Q)mCFP cell line, aggregate imaging, at 2 µM; inhibition of aggregation: stronger effect = higher value; nuclei count: measured here: cell count, toxicity.
Assay [3] in a line: inhibitors of E-selectin induction by TNFa, primary screen, imaging, HUVEC, immunofluorescence, MLSMR starter and 10KST1 sets (AID 487;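 active means visually confirmed hit in the image check and inhibition above 20%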;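 on inhibition: signal is fraction of cell area covered by stained E-selectin grains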;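 on nuclei count: 100% = median nuclei count of all wells on the same plate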). Particulars: HUVEC TNFalpha-induced E-selectin immunofluorescence imaging, at 2 µM; inhibition: stronger effect = higher value; nuclei count: measured here: cell number, toxicity.
Assay [4] concerns the target Voltage-gated potassium channel subunit beta-2 (Rattus norvegicus) (UniProt P62483). Briefly: KvBeta enzyme negative modulators, primary screen, biochemical, NADPH fluorescence (AID 622;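 active means fluorescence slope higher than the sample average by over 3 SD, cut at about -0.22 in these data, passing the limit was not always enough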;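 further: slope of raw intensity against log time taken from 70 to 1610 s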). As to conditions: recombinant KvBeta, 4-cyanobenzaldehyde reduction, at 10 µM, stronger effect = higher value.
Assay [5] shares this target. The assay can be described thus: KvBeta positive modulators, primary screen, biochemical, NADPH fluorescence (AID 623;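 active means NADPH fluorescence slope more negative than the mean of all samples by about 3 SD, 99.7% confidence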;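 further: fluorescence intensity change per second fitted from 20 to 320 s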). As to conditions: Recombinant KvBeta, NADPH fluorescence decrease slope, 10 min; at 10 µM; stronger effect = lower value.
Assay [6] has as its target Alpha-2C adrenergic receptor (Homo sapiens) (UniProt P18825). Briefly: modulators of alpha2C/GIRK thallium flux, primary screen, cell-based, HEK293 alpha2C/GIRK1/2 (AID 624;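 active means fluorescence slope after compound addition differing from the mean of all screened samples at 99.7% confidence, in either direction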;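 further: slope of fluorescence ratio to pre-addition baseline per second over 15 to 24 s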). As to conditions: thallium flux BTC fluorescence, at 10 µM, actives lie on both sides.
The nature of assay [7]: inhibitors of Sendai virus-induced IRF3 signaling, primary screen, TLR/RLR signaling modifier project, cell-based, Sendai virus stimulus, luciferase, 10K MLSCN set (AID 602276;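 active means inhibition at or above 50% at 10 µM; inactive means inhibition below 50%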;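 further: firefly luciferase from ISG56 promoter only with Renilla not read in this screen; 0% = Sendai virus plus DMSO and 100% = medium plus DMSO without virus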). As to conditions: HEK293 RL24 IRF3 luciferase reporter, at 10 µM, stronger effect = higher value. In general terms: Reporter assays use an easily measured gene product as a stand-in for the process of interest.

Assay [8] in a line: inhibitors of poly I:C-induced TLR3 signaling, primary screen, cell-based, poly I:C stimulus, luciferase, 10K MLSCN set (AID 602277;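 active means inhibition of the reporter signal at or above 50%; inactive means inhibition below 50%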). As to conditions: HEK293-TLR3 RL24 IRF3 luciferase reporter, at 10 µM, stronger effect = higher value.

The source made the active and inactive calls.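 How the source made its calls, unless noted: active means visual image review flags a hit and inhibition of aggregation exceeds 20%; inconclusive means visual hit but inhibition at or below 20%; inactive means no hit on visual image review.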

Chain of Alpha-2C adrenergic receptor (Homo sapiens) (P18825 whole entry, looked up): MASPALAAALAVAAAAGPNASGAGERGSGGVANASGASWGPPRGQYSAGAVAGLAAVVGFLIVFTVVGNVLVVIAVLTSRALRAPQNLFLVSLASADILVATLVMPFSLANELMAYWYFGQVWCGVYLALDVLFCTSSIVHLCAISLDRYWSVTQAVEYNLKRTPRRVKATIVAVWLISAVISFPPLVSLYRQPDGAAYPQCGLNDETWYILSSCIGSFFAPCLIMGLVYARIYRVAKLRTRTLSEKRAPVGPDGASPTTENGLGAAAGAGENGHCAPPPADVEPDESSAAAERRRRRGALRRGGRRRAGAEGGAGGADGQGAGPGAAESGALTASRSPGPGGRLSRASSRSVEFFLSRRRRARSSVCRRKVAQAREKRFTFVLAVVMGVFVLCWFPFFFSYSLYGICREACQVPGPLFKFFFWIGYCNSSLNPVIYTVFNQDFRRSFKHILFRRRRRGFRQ
Chain of Voltage-gated potassium channel subunit beta-2 (Rattus norvegicus) (P62483 whole entry, looked up): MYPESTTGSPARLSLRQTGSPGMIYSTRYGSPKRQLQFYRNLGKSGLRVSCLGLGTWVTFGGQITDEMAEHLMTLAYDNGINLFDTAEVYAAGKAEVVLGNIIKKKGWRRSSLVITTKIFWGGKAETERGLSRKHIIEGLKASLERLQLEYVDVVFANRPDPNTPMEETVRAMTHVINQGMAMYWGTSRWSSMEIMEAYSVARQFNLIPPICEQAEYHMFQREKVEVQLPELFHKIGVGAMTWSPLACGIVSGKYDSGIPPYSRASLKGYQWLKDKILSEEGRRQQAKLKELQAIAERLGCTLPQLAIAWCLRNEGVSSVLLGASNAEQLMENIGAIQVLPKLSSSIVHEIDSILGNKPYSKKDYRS

With `COCCn1nnnc1C(c1cc2cc(OC)ccc2[nH]c1=O)N1CCC(Cc2ccccc2)CC1` (centres undefined), the cell count in assay [1] was found to be 247. Further, the inhibition – broadly, the drop in the measured response relative to a control, in per cent – is -3.5% (inactive) in assay [1], -39.9% (inactive) in assay [3], 14.4% (inactive) in assay [7] and 30.6% (inactive) in assay [8]. For the same compound, the inhibition of aggregation in assay [2] was -2.5% (inactive). The nuclei count in assay [2] is 88.5%; in assay [3], 117%. Besides, the fluorescence slope in assay [4] was -0.359 (inactive). For the same compound, the NADPH fluorescence slope in assay [5] is 1.6e-05 (inactive). The slope in assay [6] was 0.00322 (inactive).
For the compound `Cc1c(C(=O)NCc2ccccc2)oc2c1C(=O)CCC2`, the cell count in assay [1] turned out to be 530. Moreover, the inhibition was -18.8% (inactive) in assay [1], -70% (inactive) in assay [3], -4.65% (inactive) in assay [7] and -7.05% (inactive) in assay [8]. Also, the inhibition of aggregation in assay [2] is -28.3% (inactive). Also, the nuclei count in assay [2] worked out at 101%; in assay [3] it was 121%. Also, the fluorescence slope in assay [4] is -0.372 (inactive). For the same compound, the NADPH fluorescence slope in assay [5] is -6.4e-05 (inactive). The slope in assay [6] is 0.00395 (inactive).
Turning to `CCOCCCNC(=O)C1CCC(CNS(=O)(=O)c2cccc3nsnc23)CC1` (centres undefined), in assay [1], the cell count was determined as 808. In addition, the inhibition was 6.8% (inactive) in assay [1], -19.9% (inactive) in assay [3], 8.12% (inactive) in assay [7] and 22.9% (inactive) in assay [8]. In assay [2], the inhibition of aggregation was -28.4% (inactive). Moreover, the nuclei count stood at 103% in assay [2] and 119% in assay [3]. Further, the fluorescence slope in assay [4] is -0.476 (inactive). Also, the NADPH fluorescence slope in assay [5] is -4.4e-05 (inactive). Further, the slope in assay [6] was 0.00547 (inactive).
Consider `CC1Cc2ccccc2N1C(=O)C12CCC(C)(C(=O)C1)C2(C)C` (centres undefined), for which the cell count in assay [1] is 387. Moreover, the inhibition is -1.6% (inactive) in assay [1], -141% (inactive) in assay [3], -4.72% (inactive) in assay [7] and 1.25% (inactive) in assay [8]. Besides, in assay [2], the inhibition of aggregation is -6.9% (inactive). Further, the values for the nuclei count in assay [2] and in assay [3] were 99.5% and 116%, respectively. Further, the fluorescence slope in assay [4] is -0.544 (inactive). The NADPH fluorescence slope in assay [5] is -7.5e-05 (inactive). Also, the slope in assay [6] is 0.00468 (inactive).
For the compound `CC1(C)NC(=O)N(CC(O)CN2CCCCC2)C1=O` (centres undefined), in assay [1], the cell count is 658. For the same compound, the inhibition in assay [1] was 1.6% (inactive); in assay [3], 36.5% (inactive); in assay [7] it was -4.08% (inactive); in assay [8] it was -0.921% (inactive). Further, in assay [2], the inhibition of aggregation is 10.5% (inactive). The figures for the nuclei count in assay [2] and in assay [3] were 93.2% and 109%, respectively. In addition, the fluorescence slope in assay [4] was -0.47 (inactive). For the same compound, the NADPH fluorescence slope in assay [5] is -1.7e-06 (inactive). In addition, the slope in assay [6] is 0.00522 (inactive).
Consider `O=C(NCC1CCCO1)C1CCN(c2ccc(S(=O)(=O)N3CCCC3)cc2)CC1` (centres undefined), for which the cell count in assay [1] worked out at 446. For the same compound, the inhibition was 8.5% (inactive) in assay [1], -38.5% (inactive) in assay [3], 5.23% (inactive) in assay [7] and 21.3% (inactive) in assay [8]. The inhibition of aggregation in assay [2] is -5.9% (inactive). Further, the values for the nuclei count in assay [2] and in assay [3] were 103% and 108%, respectively. Besides, the fluorescence slope in assay [4] is -0.434 (inactive). Besides, in assay [5], the NADPH fluorescence slope is -3.3e-05 (inactive). The slope in assay [6] was 0.0046 (inactive).
`C/C(=N\O)C(=O)C(CN1CCCCC1)CN1CCCCC1`: the cell count in assay [1] worked out at 386. For the same compound, the inhibition in assay [1] is 0.5% (inactive); in assay [3] it was -144% (inactive); in assay [7], -5.16% (inactive); in assay [8] it was 25.3% (inactive). In addition, the inhibition of aggregation in assay [2] is -0.1% (inactive). The results for the nuclei count in assay [2] and in assay [3] were 89.2% and 98.1%, respectively. For the same compound, the fluorescence slope in assay [4] was -0.437 (inactive). Besides, the NADPH fluorescence slope in assay [5] was 1.9e-05 (inactive). In assay [6], the slope is 0.00389 (inactive).
Take `CC1C(=O)C(C)C(c2cccs2)NC1c1cccs1` (centres undefined): in assay [1], the cell count is 295. The inhibition is -1.4% (inactive) in assay [1], 13.7% (inactive) in assay [3], 3.78% (inactive) in assay [7] and 3.34% (inactive) in assay [8]. In addition, in assay [2], the inhibition of aggregation was 10.2% (inactive). For the same compound, the results for the nuclei count in assay [2] and in assay [3] were 68.6% and 87.4%, respectively. For the same compound, the fluorescence slope in assay [4] is -0.501 (inactive). Further, the NADPH fluorescence slope in assay [5] is 9.3e-06 (inactive). Further, the slope in assay [6] was 0.00548 (inactive).
As to `Cc1ccc(C2c3sc(=O)[nH]c3SC3C(=O)NC(=O)C32)cc1` (centres undefined), the cell count in assay [1] turned out to be 401. Besides, the inhibition in assay [1] was 6.1% (inactive); in assay [3], -18% (inactive); in assay [7], 1.16% (inactive); in assay [8] it was 58.9% (active). For the same compound, in assay [2], the inhibition of aggregation is 11.3% (inactive). Besides, the nuclei count in assay [2] is 88.3%; in assay [3], 99.5%. Besides, the fluorescence slope in assay [4] was -0.558 (inactive). The NADPH fluorescence slope in assay [5] was -2.2e-05 (inactive). Moreover, the slope in assay [6] is 0.00486 (inactive).
As for `CSc1ccc(Cn2nnc(C(=O)NCc3ccccc3)c2N)cc1`, in assay [1], the cell count came out at 570. In addition, the inhibition in assay [1] was -2.3% (inactive); in assay [3], -74.8% (inactive); in assay [7] it was 5.71% (inactive); in assay [8] it was 12.9% (inactive). Besides, the inhibition of aggregation in assay [2] was 17.3% (inactive). Further, the nuclei count in assay [2] is 100%; in assay [3], 134%. For the same compound, the fluorescence slope in assay [4] was -0.478 (inactive). In assay [5], the NADPH fluorescence slope was -2e-05 (inactive). Also, the slope in assay [6] was 0.00597 (inactive).
For the compound `O=C(Nc1cnccn1)c1cccs1`, the cell count in assay [1] came to 655. In addition, the inhibition in assay [1] is -17.2% (inactive); in assay [3] it was -34.1% (inactive); in assay [7] it was 10.2% (inactive); in assay [8], 12.3% (inactive). In assay [2], the inhibition of aggregation is -13.1% (inactive). Besides, the results for the nuclei count in assay [2] and in assay [3] were 122% and 110%, respectively. Moreover, the fluorescence slope in assay [4] is -0.517 (inactive). For the same compound, the NADPH fluorescence slope in assay [5] was -2.8e-05 (inactive). Also, in assay [6], the slope is 0.00591 (inactive).
Consider `COc1ccc(NC(=O)CN(c2cc(C)cc(C)c2)S(=O)(=O)c2c(C)noc2C)cc1OC`, for which the cell count in assay [1] was determined as 753. In addition, the inhibition in assay [1] is -1.7% (inactive); in assay [3] it was -8.7% (inactive); in assay [7] it was 15.1% (inactive); in assay [8] it was 38% (inactive). The inhibition of aggregation in assay [2] is -15.7% (inactive). Also, the nuclei count was 116% in assay [2] and 117% in assay [3]. Besides, the fluorescence slope in assay [4] was -0.551 (inactive). Also, in assay [5], the NADPH fluorescence slope was -2.2e-05 (inactive). Besides, the slope in assay [6] was 0.00583 (inactive).
Take `COC(=O)Cc1cc(=O)[nH]c(Nc2nc3ccccc3o2)n1`: in assay [1], the cell count is 354. For the same compound, the inhibition in assay [1] is -1.4% (inactive); in assay [3], -125% (inactive); in assay [7], -2.52% (inactive); in assay [8], -64.7% (inactive). Moreover, the inhibition of aggregation in assay [2] is -11.1% (inactive). Also, the nuclei count in assay [2] was found to be 108%; in assay [3] it was 112%. Besides, in assay [4], the fluorescence slope is -0.268 (inactive). In assay [5], the NADPH fluorescence slope was -3.1e-06 (inactive). Further, in assay [6], the slope was 0.00603 (inactive).
On to `O=C(NCC(c1cccnc1)N1CCOCC1)c1ccco1` (centres undefined), for which, in assay [1], the cell count worked out at 453. The inhibition is 2.4% (inactive) in assay [1], -42.3% (inactive) in assay [3], 15.9% (inactive) in assay [7] and 31% (inactive) in assay [8]. Besides, in assay [2], the inhibition of aggregation is -3.5% (inactive). Further, the nuclei count in assay [2] is 100%; in assay [3], 129%. Further, the fluorescence slope in assay [4] is -0.336 (inactive). For the same compound, the NADPH fluorescence slope in assay [5] was 3.2e-06 (inactive). Moreover, the slope in assay [6] is 0.00285 (inactive).
